Screening data as filed in PubChem.
A selection: hits, their analogues and other compounds. The true share with any hit is near 4.6%.
Epigenetic derep – Quantitative High-Throughput Screen for Regulators of Epigenetic Control; murine LDR cells, GFP reporter derepression, 30 h; Potency, µM (highest dose often 53.9 µM), actives largely listed as activators; 280,000 compounds, 0.2% hits; active = well fitted activation curve with a large enough effect; inconclusive = small, poorly fitted or top-dose-only effect; also: nearly all actives have a fitted effect of over 60% in size
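Readout is the number of GFP-expressing murine LDR cells, counted by cytometry following washing. Cells were treated with compound for 30 h at 37 C; the stably integrated CMV-GFP locus is normally silent.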
TRHR agonist – qHTS for Small Molecule Agonists and Allosteric Enhancers of Human TRH Receptor: Primary Screen for Agonists; Thyrotropin-releasing hormone receptor (Homo sapiens), P34981; TRHR cells, calcium flux fluo-8, FDSS agonist mode; activation, % at 2 µM; 360,000 compounds, 0.18% hits
Target sequence (P34981 whole entry, looked up): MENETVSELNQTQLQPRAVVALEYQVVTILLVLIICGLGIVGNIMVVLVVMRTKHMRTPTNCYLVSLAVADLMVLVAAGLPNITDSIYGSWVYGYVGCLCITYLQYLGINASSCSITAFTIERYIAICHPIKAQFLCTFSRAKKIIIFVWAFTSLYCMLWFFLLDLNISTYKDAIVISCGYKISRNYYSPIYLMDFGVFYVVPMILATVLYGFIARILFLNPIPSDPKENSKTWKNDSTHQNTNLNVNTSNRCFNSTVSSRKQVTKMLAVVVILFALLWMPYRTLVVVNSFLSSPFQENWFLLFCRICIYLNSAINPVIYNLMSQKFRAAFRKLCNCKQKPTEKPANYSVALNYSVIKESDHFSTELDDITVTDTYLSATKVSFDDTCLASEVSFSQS
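Agonist-mode FDSS calcium read (Ex 480/Em 530, 1 s cycles) in 1536-well TRHR cells with fluo-8 dye, after 10-cycle baseline and 23 nL compound addition; TRH at EC20 (10 nM final) added afterwards for the enhancer phase.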
D1 PAM – Potentiators of Human D1 Dopamine Receptor: qHTS | D(1A) dopamine receptor (Homo sapiens), P21728 | HEK293 TREx D1 cells, calcium flux, dopamine EC20 potentiation | potentiation, % at 10 µM | 360,000 compounds, 0.036% hits | AID 504651, 2011; in the data active = potentiation above about 30%
D1 ag – Allosteric Agonists of the Human D1 Dopamine Receptor: qHTS; HEK293 T-REx D1 cells, calcium flux, agonist mode; activation, % at 2 µM; 360,000 compounds, 1% hits
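Agonism was scored from calcium flux recorded over 180 s (1 read/s) after pintool compound addition, following a 10-cycle baseline. Cells were inducible force-coupled HEK293 TREx D1, plated overnight at 30 C and loaded with no-wash calcium dye.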
TRHR PAM – qHTS for Small Molecule Agonists and Allosteric Enhancers of Human TRH Receptor: Primary Screen for Enhancers; Thyrotropin-releasing hormone receptor (Homo sapiens), P34981; TRHR cells, fluo-8 calcium fluorescence, EC20 TRH enhancement; enhancement, % at 2 µM; 360,000 compounds, 0.66% hits; AID 493056, 2011; in the data active = enhancement above about 30%
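Enhancer read-out: after compound pinning and an initial kinetic agonist-mode read, an EC20 of TRH (10 nM final) was injected and fluo-8 calcium signal (Ex 480/Em 530) followed at 1 s/cycle for 100 cycles in TRHR-expressing cells.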
D1 antagonist – Antagonist of Human D 1 Dopamine Receptor: qHTS; D(1A) dopamine receptor (Homo sapiens), P21728; HEK293 TREx D1 cells, calcium flux, dopamine EC80; active compounds read low; activity change, negative = inhibition, % at 10 µM; 360,000 compounds, 3.2% hits; AID 504652, 2011; in the data active = activity change below about -30%
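Kinetic fluorescence of a calcium dye serves as the read-out. D1-expressing Hek293 Trex cells, induced overnight at 30 C, are exposed to compound for 180 s before an EC80 dopamine addition, then read 180 s further.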
A number is an active result; 0 = inactive; ? = inconclusive; - = not tested or not shown. Rule as the data show it, unless noted: active = activation above about 30%; inactive = the rest.

SMILES	Epigenetic derep	TRHR agonist	D1 PAM	D1 ag	TRHR PAM	D1 antagonist
CCCC1(c2ccccc2)NC(=O)N(CC(=O)c2[nH]c(C)c(C(=O)OCC)c2C)C1=O (centres undefined)	0	0	0	39	0	0
CCC(=O)N1CCc2cc(CNS(=O)(=O)c3ccccc3F)ccc21	0	0	0	0	0	0
CC1CCN(S(=O)(=O)c2ccc(C(=O)Nc3nc4ccc(F)cc4s3)cc2)CC1	0	0	0	0	0	0
Cc1ccc(-c2nc(Nc3cccc(O)c3)c3ccccc3n2)cc1	-	0	0	0	0	-30
O=C(C1CCC(=O)N(C2CC2)C1)N1CCC(Oc2cccc(F)c2)CC1 (centres undefined)	-	0	0	0	0	-37
Cc1cc(OCc2cc(C(=O)N3CCN(C)C(=O)[C@@H]3C)no2)cc(C)c1Cl	-	0	0	0	0	-31.1
CCOC(=O)c1sc(NC(=O)CSc2n[nH]c(-c3ccccc3)n2)c(C#N)c1C	0	0	0	0	0	-36
CN(C)S(=O)(=O)c1cccc(NC(=O)CCCSc2ccccc2)c1	-	0	0	0	0	0
CCCCOc1ccc(CSC(=N)N)cc1Cl	0	0	0	64.7	0	0
Cc1ccccc1NC(=O)CSc1nc(N)c(C#N)c(-c2cccs2)c1C#N	0	0	0	0	0	0
O=C(O)CCc1ccc(-c2ccc(Cl)cc2)n1-c1cccc(C(F)(F)F)c1	0	0	0	0	0	0
Cc1ccc(NC(=O)CSC2=C(C#N)C(c3ccco3)CC(=O)N2)cc1 (centres undefined)	0	0	0	0	0	0
CCOC(=O)Cn1c(=O)n(C2CCCCC2)c2nc(-c3cccc(F)c3)nc(C(N)=O)c21	0	0	0	0	0	0
COc1ccc(Cn2c(C(=O)O)c(CNCCc3ccccc3Cl)c3ccc(C)cc32)cc1	0	0	0	0	0	0
O=C(Nc1cccc(Cl)c1)NC1CC2CCC(C1)N2Cc1ccco1 (centres undefined)	0	0	0	0	0	-40.7
O=C(NCCc1ccccc1)C(=O)NCC1OCCCN1S(=O)(=O)c1cc(F)ccc1F (centres undefined)	-	0	0	0	0	0
COc1ccccc1CNC(=O)c1ccc2c(c1)CCN2S(=O)(=O)c1ccc(Cl)cc1	0	0	0	0	0	0
CCN1CCN(Cc2c(O)ccc3c2O/C(=C\C=C\c2ccccc2)C3=O)CC1	0	0	0	0	0	0
CC(C)C(NC(=O)c1ccccc1Cl)C(=O)OCc1nc2scc(-c3ccccc3Cl)c2c(=O)[nH]1 (centres undefined)	0	0	0	0	0	0
CN1CCN(C(=O)C2=C[C@@H](C3CC3)C[C@@H](OCc3ccc(CO)cc3)O2)CC1	0	0	0	0	31	0
O=C(Nc1ccc(F)c(Cl)c1)c1ccccc1	-	0	0	0	0	-46
CCc1ccc(C2=NN(S(C)(=O)=O)C(c3cccs3)C2)cc1 (centres undefined)	17.8µM	0	0	0	0	0
Cc1ccc(S(=O)(=O)N2CCN(C(=O)c3ccc(OCc4c(C)noc4C)cc3)CC2)cc1	0	0	0	0	0	0
COc1cc(/C=C(\C#N)C(=O)c2ccc(O)c(O)c2)cc(I)c1O	0	0	0	37.8	0	0
CCCn1c(NC(=O)c2cccc(C)c2C)nc2ccccc21	0	0	0	0	0	-49
O=C(Nc1cccc([N+](=O)[O-])c1)c1cnccn1	0	0	0	0	0	-59.4
COc1ccccc1-c1c(C)nn2c(C)cc(C)nc12	0	0	0	0	0	-36
COCCNC(=O)C(=O)Nc1ccc2nc3n(c(=O)c2c1)CCCCC3	0	0	0	0	0	-52
